From the supplement of paper PMC10849652
Of roughly 7,900 targets only a part is listed; those with a hit were picked by preference. About 0.6% of all pairs of compound and target were hits.

Assays:
Experiment in all cases: log2 fold change, soluble protein after heating vs DMSO (PISA); higher = thermal stabilisation; K562 cells, 10 uM, 30 min; active = over 0.2 and 3.5 SD of the protein, either way, in both replicates (recomputed)
bafetinib = compound: Cc1ccc(NC(=O)c2ccc(CN3CC[C@H](N(C)C)C3)c(C(F)(F)F)c2)cc1Nc1nccc(-c2cncnc2)n1 [bafetinib]
How it was run: (§1)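 Thermal stability values are relative to control samples and come from duplicates. They are expressed as log2 fold changes. For measurement, K562 cells (2×10^6 cells/mL) received 10 μM compound for 30 min, and aliquots were heated for 3 min over 48°C-58°C, pooled, and extracted at 4°C in PBS with 0.5% NP-40. Soluble protein, the supernatant after 21,000xg for 90 min, was quantified by TMTpro 16plex LC-MS/MS with equalised channel sums.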

[1] = compound: Cc1cccc(CC(=O)N2CCc3c2ccc(-c2cn(C)c4ncnc(N)c24)c3F)n1
How it was run: as §1

nilotinib = compound: Cc1cn(-c2cc(NC(=O)c3ccc(C)c(Nc4nccc(-c5cccnc5)n4)c3)cc(C(F)(F)F)c2)cn1 [nilotinib]
How it was run: as §1

[2] = compound: Cc1nc(Nc2n[nH]c3c2CN(C(=O)N[C@H](CN(C)C)c2ccccc2)C3(C)C)c2sccc2n1
How it was run: as §1

dasatinib = compound: Cc1nc(Nc2ncc(C(=O)Nc3c(C)cccc3Cl)s2)cc(N2CCN(CCO)CC2)n1 [dasatinib]
How it was run: as §1

[3] = compound: Cc1ncc(-c2ccnc(Nc3ccc(S(C)(=O)=O)cc3)n2)n1C(C)C
How it was run: as §1

[4] = compound: Cn1cc(-c2ccc3c(c2)CCN3C(=O)Cc2cccc(C(F)(F)F)c2)c2c(N)ncnc21
How it was run: as §1

[5] = compound: Cn1cc(-c2ccc3nnc(C(F)(F)c4ccc5ncccc5c4)n3n2)cn1
How it was run: as §1

tipifarnib = compound: Cn1cncc1[C@@](N)(c1ccc(Cl)cc1)c1ccc2c(c1)c(-c1cccc(Cl)c1)cc(=O)n2C [tipifarnib]
How it was run: as §1

mubritinib = compound: FC(F)(F)c1ccc(/C=C/c2nc(COc3ccc(CCCCn4ccnn4)cc3)co2)cc1 [mubritinib]
How it was run: as §1

Measured: log2 fold change

MRPS25 (UniProt P82663)
inactive: bafetinib 0.125 | [1] 0.158 | nilotinib -0.144 | [2] -0.043 | dasatinib -0.105 | [3] 0.044 | [4] 0.037 | [5] 0 | tipifarnib -0.077 | mubritinib 0.069

NDUFA7 (UniProt M0R0N0)
inactive: bafetinib -0.052

MITD1 (UniProt Q8WV92)
inactive: bafetinib -0.217 | [1] -0.006 | nilotinib -0.065 | [2] -0.035 | dasatinib 0.006 | [3] -0.101 | [4] 0.01 | [5] 0.009 | tipifarnib 0.098 | mubritinib -0.108

MYH11 isoform 2 (UniProt P35749)
inactive: bafetinib -0.055 | [1] -0.016 | nilotinib 0.05 | [2] 0.014 | dasatinib -0.027 | [3] -0.025 | [4] 0.039 | [5] -0.001 | tipifarnib 0.005 | mubritinib 0.007

NEDD4 isoform 4 (UniProt P46934)
inactive: bafetinib -0.067 | [1] 0.054 | nilotinib -0.047 | [2] -0.083 | dasatinib -0.068 | [3] 0.052 | [4] -0.016 | [5] 0.027 | tipifarnib -0.024 | mubritinib 0.008

MRPL47 (UniProt Q9HD33)
inactive: bafetinib 0.264 | [1] -0.263 | nilotinib -0.124 | [2] 0.118 | dasatinib 0.016 | [3] 0.073 | [4] -0.174 | [5] -0.085 | tipifarnib 0.103 | mubritinib -0.029

NIBAN1 (UniProt Q9BZQ8)
Chain of UniProt Q9BZQ8 (Q9BZQ8 whole entry, looked up): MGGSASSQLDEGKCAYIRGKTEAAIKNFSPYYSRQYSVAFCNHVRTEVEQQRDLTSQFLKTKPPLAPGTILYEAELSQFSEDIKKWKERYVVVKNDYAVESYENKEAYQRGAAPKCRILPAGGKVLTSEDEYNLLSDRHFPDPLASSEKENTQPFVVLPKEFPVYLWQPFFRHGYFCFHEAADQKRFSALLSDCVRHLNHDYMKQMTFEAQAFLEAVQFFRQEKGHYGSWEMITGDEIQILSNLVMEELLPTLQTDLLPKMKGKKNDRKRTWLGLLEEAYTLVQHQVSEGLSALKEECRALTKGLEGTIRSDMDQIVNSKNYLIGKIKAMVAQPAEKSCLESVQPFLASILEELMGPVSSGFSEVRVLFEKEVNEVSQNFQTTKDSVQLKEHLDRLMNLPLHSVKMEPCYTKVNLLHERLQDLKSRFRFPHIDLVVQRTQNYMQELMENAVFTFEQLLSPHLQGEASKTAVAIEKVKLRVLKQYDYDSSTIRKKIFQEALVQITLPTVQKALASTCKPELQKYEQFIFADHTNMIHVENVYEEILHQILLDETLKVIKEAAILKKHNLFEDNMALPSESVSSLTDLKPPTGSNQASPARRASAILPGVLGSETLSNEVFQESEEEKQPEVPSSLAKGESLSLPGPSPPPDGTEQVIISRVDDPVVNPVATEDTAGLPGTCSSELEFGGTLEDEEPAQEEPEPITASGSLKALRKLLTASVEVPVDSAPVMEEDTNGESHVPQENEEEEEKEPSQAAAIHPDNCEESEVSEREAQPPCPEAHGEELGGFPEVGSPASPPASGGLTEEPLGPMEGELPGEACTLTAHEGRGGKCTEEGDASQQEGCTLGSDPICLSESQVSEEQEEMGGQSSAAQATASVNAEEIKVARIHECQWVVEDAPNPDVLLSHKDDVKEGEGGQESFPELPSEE
inactive: bafetinib -0.013 | [1] 0.121 | nilotinib -0.041 | dasatinib -0.14 | [3] -0.057 | [4] 0.001 | [5] -0.035 | tipifarnib -0.04 | mubritinib 0.013
active: [2] -0.383

NA, A0A2R8Y3M9
inactive: bafetinib -0.605 | [1] 0.19 | nilotinib 0.035 | [2] -0.091 | dasatinib -0.013 | [3] 0.31 | [4] 0.503 | [5] -0.117 | tipifarnib 0.08

NSDHL (UniProt Q15738)
Chain of UniProt Q15738 (Q15738 whole entry, looked up): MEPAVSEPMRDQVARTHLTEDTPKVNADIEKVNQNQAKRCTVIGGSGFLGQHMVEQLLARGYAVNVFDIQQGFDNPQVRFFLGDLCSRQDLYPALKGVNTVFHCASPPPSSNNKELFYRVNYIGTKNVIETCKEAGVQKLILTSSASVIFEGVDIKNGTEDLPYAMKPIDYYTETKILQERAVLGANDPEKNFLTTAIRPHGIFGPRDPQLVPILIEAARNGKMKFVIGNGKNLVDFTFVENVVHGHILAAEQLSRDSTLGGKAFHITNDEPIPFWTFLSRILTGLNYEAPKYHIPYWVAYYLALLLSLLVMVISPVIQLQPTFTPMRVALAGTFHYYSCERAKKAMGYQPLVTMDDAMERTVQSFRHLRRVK
inactive: bafetinib 0.006 | [1] 0.014 | nilotinib 0.033 | [2] -0.021 | dasatinib 0.054 | [3] 0.001 | [4] 0.11 | [5] 0.133 | tipifarnib 0.029 | mubritinib 0.164

NOL7 (UniProt Q9UMY1)
Chain of UniProt Q9UMY1 (Q9UMY1 whole entry, looked up): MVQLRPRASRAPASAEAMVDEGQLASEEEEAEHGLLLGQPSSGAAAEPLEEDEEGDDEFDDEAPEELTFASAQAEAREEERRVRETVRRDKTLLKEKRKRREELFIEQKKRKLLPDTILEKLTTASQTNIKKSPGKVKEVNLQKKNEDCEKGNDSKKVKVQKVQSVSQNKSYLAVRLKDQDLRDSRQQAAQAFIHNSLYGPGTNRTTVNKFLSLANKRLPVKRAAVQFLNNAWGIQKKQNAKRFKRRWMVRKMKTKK
inactive: bafetinib 0.284 | [1] -0.107 | nilotinib -0.016 | [2] 0.146 | dasatinib 0.183 | [3] -0.073 | [4] -0.257 | [5] -0.148 | tipifarnib 0.154 | mubritinib -0.156

NUDT1 (UniProt P36639)
inactive: bafetinib 0.129 | [1] 0.052 | nilotinib -0.087 | [2] 0.271 | dasatinib -0.127 | [3] 0.301 | [4] 0.194 | [5] 0.06 | tipifarnib -0.069 | mubritinib 0.137

NMRAL1 (UniProt Q9HBL8)
inactive: [1] -0.026 | [2] 0.024 | dasatinib -0.071 | [3] -0.018 | [4] 0.031 | tipifarnib -0.035 | mubritinib -0.145
active: bafetinib 0.806 | nilotinib 1.29 | [5] 0.962

NOSIP (UniProt Q9Y314)
inactive: bafetinib 0.085 | [1] 0.066 | nilotinib -0.11 | [2] -0.277 | dasatinib -0.229 | [3] 0.247 | [4] -0.063 | [5] -0.111 | tipifarnib -0.128 | mubritinib -0.098

NOB1 (UniProt Q9ULX3)
Chain of UniProt Q9ULX3 (Q9ULX3 whole entry, looked up): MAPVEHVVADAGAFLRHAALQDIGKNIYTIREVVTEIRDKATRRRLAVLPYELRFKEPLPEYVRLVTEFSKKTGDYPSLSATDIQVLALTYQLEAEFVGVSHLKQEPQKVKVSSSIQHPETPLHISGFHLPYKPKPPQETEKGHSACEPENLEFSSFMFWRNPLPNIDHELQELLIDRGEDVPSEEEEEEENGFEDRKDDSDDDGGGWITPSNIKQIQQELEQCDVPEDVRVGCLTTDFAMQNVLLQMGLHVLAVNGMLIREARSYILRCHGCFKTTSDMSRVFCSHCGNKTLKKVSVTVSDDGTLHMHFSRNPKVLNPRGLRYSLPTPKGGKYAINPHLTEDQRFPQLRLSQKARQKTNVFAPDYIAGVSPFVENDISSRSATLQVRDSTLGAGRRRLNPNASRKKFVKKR
inactive: bafetinib 0.014 | [1] 0.093 | nilotinib -0.044 | [2] -0.005 | dasatinib -0.054 | [3] -0.045 | [4] -0.003 | [5] 0.059 | tipifarnib -0.106 | mubritinib -0.043

MRPS24 (UniProt Q96EL2)
inactive: bafetinib 0.283 | [1] 0.183 | nilotinib -0.195 | [2] 0.057 | dasatinib -0.024 | [3] 0.028 | [4] -0.141 | [5] 0.008 | tipifarnib -0.035 | mubritinib 0.186

NEDD4L (UniProt Q96PU5)
inactive: bafetinib -0.037 | [1] -0.062 | nilotinib 0.015 | [2] -0.134 | dasatinib -0.103 | [3] 0.031 | [4] -0.097 | [5] -0.078 | tipifarnib -0.022 | mubritinib 0.01

PAFAH1B3 (UniProt Q15102)
Chain of UniProt Q15102 (Q15102 whole entry, looked up): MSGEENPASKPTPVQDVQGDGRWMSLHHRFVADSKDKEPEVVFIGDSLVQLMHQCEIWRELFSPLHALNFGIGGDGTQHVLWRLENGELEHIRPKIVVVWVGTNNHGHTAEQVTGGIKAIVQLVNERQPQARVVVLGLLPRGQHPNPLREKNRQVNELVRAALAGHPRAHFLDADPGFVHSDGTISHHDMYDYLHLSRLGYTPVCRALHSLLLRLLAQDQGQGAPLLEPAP
inactive: bafetinib 0.003 | [1] 0.058 | nilotinib 0.008 | [2] -0.031 | dasatinib -0.065 | [3] -0.011 | [4] 0.192 | [5] 0.039 | tipifarnib -0.163 | mubritinib 0.075

NASP (UniProt P49321)
Chain of UniProt P49321 (P49321 whole entry, looked up): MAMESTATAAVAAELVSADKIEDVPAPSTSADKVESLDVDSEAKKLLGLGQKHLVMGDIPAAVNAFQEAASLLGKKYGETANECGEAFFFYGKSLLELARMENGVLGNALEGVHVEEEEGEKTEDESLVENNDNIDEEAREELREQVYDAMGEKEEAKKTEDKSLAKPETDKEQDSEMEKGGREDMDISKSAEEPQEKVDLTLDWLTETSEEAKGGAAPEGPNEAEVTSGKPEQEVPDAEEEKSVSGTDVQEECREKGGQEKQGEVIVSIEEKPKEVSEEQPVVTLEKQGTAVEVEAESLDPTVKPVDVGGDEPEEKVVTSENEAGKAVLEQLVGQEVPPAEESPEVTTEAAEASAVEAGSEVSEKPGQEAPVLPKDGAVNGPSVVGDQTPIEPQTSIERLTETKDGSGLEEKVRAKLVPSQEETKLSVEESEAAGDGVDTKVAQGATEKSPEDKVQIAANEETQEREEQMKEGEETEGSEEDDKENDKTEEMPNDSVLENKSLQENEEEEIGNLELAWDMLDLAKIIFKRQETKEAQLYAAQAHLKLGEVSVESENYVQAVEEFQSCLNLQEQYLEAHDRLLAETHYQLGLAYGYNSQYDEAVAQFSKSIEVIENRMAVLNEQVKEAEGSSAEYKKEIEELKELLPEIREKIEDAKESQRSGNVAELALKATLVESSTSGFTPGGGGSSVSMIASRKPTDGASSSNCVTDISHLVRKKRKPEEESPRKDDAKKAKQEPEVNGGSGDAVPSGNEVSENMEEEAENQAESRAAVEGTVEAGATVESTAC
inactive: bafetinib -0.036 | [1] 0.011 | nilotinib -0.013 | [2] -0.032 | dasatinib -0.027 | [3] 0 | [4] -0.02 | [5] 0.009 | tipifarnib -0.026 | mubritinib 0.026

NMT1 (UniProt P30419)
inactive: bafetinib 0.064 | [1] -0.026 | nilotinib 0.049 | [2] 0.06 | dasatinib -0.012 | [3] -0.003 | [4] 0.026 | [5] -0.001 | tipifarnib -0.026 | mubritinib 0.076

NUP205 (UniProt Q92621)
inactive: bafetinib -0.052 | [1] 0 | nilotinib -0.042 | [2] -0.025 | dasatinib -0.133 | [3] -0.004 | [4] -0.005 | [5] -0.052 | tipifarnib -0.072 | mubritinib 0.017

NUP210 (UniProt Q8TEM1)
Chain of UniProt Q8TEM1 (Q8TEM1 whole entry, looked up): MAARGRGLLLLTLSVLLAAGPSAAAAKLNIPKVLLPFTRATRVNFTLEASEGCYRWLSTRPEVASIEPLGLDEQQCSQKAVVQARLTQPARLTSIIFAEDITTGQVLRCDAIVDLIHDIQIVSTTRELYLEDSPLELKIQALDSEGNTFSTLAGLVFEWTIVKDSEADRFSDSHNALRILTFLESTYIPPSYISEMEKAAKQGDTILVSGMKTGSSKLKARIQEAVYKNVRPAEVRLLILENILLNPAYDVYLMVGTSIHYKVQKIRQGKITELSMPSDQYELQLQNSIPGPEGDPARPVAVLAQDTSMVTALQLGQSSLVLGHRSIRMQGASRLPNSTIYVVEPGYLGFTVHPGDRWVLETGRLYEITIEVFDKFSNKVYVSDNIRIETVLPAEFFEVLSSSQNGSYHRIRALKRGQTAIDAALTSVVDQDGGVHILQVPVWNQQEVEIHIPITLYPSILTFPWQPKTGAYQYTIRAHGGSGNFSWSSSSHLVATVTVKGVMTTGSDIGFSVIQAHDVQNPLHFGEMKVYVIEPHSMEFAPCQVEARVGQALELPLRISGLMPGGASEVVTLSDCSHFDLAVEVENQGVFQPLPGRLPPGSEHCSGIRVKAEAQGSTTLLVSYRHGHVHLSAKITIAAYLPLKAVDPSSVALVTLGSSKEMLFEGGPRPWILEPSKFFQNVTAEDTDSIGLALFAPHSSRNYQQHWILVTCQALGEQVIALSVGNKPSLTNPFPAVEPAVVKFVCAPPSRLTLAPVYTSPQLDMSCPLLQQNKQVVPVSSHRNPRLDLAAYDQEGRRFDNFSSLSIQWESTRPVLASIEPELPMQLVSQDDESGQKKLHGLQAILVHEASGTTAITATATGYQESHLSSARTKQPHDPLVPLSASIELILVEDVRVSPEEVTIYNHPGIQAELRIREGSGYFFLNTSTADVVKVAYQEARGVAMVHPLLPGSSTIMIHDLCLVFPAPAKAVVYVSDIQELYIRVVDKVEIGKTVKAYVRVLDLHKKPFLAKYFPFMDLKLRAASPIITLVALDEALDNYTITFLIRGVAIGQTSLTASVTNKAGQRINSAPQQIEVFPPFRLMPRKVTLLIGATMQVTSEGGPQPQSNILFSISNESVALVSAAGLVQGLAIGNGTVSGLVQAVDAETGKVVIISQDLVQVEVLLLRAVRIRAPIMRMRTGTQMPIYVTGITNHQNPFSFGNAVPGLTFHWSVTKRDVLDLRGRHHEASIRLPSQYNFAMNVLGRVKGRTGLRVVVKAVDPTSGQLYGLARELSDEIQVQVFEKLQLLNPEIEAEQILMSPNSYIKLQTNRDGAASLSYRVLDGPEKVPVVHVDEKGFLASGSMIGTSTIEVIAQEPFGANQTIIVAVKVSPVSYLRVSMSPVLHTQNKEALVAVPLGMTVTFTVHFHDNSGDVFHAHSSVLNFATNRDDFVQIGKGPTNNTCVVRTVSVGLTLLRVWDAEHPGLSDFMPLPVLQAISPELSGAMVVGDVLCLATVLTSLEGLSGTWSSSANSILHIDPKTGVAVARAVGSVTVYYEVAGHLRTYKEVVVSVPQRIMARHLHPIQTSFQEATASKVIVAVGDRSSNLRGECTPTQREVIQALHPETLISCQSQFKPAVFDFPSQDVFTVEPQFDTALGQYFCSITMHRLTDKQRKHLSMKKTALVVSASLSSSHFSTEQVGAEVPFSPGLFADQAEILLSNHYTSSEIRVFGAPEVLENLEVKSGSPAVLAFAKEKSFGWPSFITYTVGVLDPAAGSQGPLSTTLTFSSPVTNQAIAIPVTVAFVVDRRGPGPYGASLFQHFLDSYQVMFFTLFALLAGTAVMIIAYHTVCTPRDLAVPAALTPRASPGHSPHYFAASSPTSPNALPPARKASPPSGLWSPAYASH
inactive: bafetinib -0.178 | [1] 0.053 | nilotinib -0.125 | [2] -0.009 | dasatinib -0.118 | [3] -0.038 | [4] 0.055 | [5] 0 | tipifarnib -0.039 | mubritinib 0.034

NAPG (UniProt Q99747)
inactive: bafetinib 0 | [1] 0.128 | nilotinib -0.057 | [2] -0.157 | dasatinib -0.133 | [3] -0.011 | [4] 0.034 | [5] 0.033 | tipifarnib -0.094 | mubritinib 0.062

NCOA7 (UniProt Q8NI08)
inactive: bafetinib -0.017 | [1] 0.154 | nilotinib -0.044 | [2] -0.046 | dasatinib -0.144 | [3] -0.039 | [4] 0.085 | [5] 0.004 | tipifarnib -0.125 | mubritinib 0.054

MPHOSPH10 (UniProt O00566)
inactive: bafetinib 0.137 | [1] -0.045 | nilotinib -0.055 | [2] -0.028 | dasatinib 0.138 | [3] -0.199 | [4] -0.259 | [5] -0.001 | tipifarnib 0.246 | mubritinib -0.069

MRPS27 isoform 2 (UniProt Q92552)
inactive: bafetinib 0.181 | [1] 0.099 | nilotinib -0.083 | [2] 0.021 | dasatinib -0.104 | [3] -0.049 | [4] 0.022 | [5] 0.033 | tipifarnib -0.112 | mubritinib 0.119

MTHFS (UniProt P49914)
inactive: bafetinib 0.074 | [1] 0.014 | nilotinib 0.154 | [2] 0.045 | dasatinib -0.094 | [3] 0.003 | [4] 0.032 | [5] -0.008 | tipifarnib 0.001 | mubritinib 0.045

OSTC (UniProt Q9NRP0)
Chain of UniProt Q9NRP0 (Q9NRP0 whole entry, looked up): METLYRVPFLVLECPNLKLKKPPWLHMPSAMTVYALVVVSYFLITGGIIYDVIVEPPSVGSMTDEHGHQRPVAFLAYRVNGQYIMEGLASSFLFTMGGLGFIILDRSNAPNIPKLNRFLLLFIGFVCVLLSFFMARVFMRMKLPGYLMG
inactive: bafetinib -0.137 | [1] 0.027 | nilotinib -0.047 | [2] -0.013 | dasatinib -0.059 | [3] -0.029 | [4] 0.057 | [5] 0.069 | tipifarnib -0.013 | mubritinib 0.044

NMD3 (UniProt Q96D46)
inactive: bafetinib 0.071 | [1] 0.03 | nilotinib 0.025 | dasatinib 0.014 | [3] 0.123 | [4] 0.083 | [5] 0.028 | tipifarnib -0.107 | mubritinib 0.083
active: [2] 0.316

MORF4L2 (UniProt Q15014)
inactive: bafetinib 0.026 | [1] -0.055 | nilotinib 0.009 | [2] 0.01 | dasatinib 0.045 | [3] -0.005 | [4] -0.087 | [5] -0.131 | tipifarnib 0.059 | mubritinib -0.076

NOL11 (UniProt Q9H8H0)
inactive: bafetinib -0.042 | [1] 0.017 | nilotinib -0.016 | [2] 0.017 | dasatinib 0.017 | [3] 0.11 | [4] -0.006 | [5] 0.001 | tipifarnib 0.036 | mubritinib -0.012

MON2 isoform 5 (UniProt Q7Z3U7)
inactive: bafetinib -0.001 | [1] 0.026 | nilotinib -0.053 | [2] -0.012 | dasatinib -0.132 | [3] 0.082 | [4] 0.008 | [5] 0.006 | tipifarnib -0.071 | mubritinib -0.03
